Results taken from PubChem BioAssay (EPA / NIEHS).
Inconclusive results are not listed. Activity calls are given as the source filed them. The calls were made as follows: active = hit-call score of the fitted dose curve at least 0.9, where 1 is the maximum; inconclusive = response in the unintended direction; inactive = score below 0.9.

Molecular target: human Serotonin, 5-Hydroxytryptamine Receptor 3 (5HT3), HTR3A (gene 3359) (UniProt P46098)
Assay: NVS_LGIC_h5HT3: NovaScreen (NVS) Ligand-Gated Ion Channel Assay for human Serotonin, 5-Hydroxytryptamine Receptor 3 (5HT3) (AID 2283325)
In short: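 Radioligand displacement binding to human 5-HT3 from HEK293 membranes, read by filter-based scintillation counting after 1 h. Screen at 25 uM in duplicate; chemicals passing threshold were retested in concentration-response up to 50 uM.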

Sequence of human Serotonin, 5-Hydroxytryptamine Receptor 3 (5HT3), HTR3A (gene 3359) (P46098 whole entry, looked up): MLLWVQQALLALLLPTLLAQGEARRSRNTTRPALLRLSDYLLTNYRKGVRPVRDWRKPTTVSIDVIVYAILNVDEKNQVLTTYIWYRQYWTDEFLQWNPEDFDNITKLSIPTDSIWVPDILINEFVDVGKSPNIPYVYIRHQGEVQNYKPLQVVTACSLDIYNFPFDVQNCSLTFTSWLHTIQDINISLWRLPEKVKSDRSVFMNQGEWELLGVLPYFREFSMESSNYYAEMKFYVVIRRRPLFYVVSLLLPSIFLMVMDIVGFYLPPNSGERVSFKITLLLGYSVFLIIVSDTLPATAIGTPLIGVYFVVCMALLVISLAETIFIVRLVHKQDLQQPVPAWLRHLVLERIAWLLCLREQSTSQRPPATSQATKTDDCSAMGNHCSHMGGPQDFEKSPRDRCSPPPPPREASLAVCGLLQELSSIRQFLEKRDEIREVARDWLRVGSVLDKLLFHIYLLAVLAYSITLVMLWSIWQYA

| Structure (SMILES) | outcome |
| --- | --- |
| CSc1nnc(C(C)(C)C)c(=O)n1N | inactive |
| C#CCC1=C(C)C(OC(=O)C2C(C=C(C)C)C2(C)C)CC1=O (configuration not stated) | inactive |
